Hits are enriched below; roughly 2.3% of the tested compounds scored in any of these assays.
CHO-K1 Ca antag: counter-screen for M1 antagonists: effect in parental CHO-K1 cells | 0.6% of 360,000 active | ATP-induced calcium, Fluo-8 fluorescence | inhibition, % at 3 µM | AID 602250;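 active = inhibition above a per-plate cutoff, the plate's mean sample inhibition plus 3 SD, cut at about 24% in these data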;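 also: 0% = DMSO plus EC80 ATP and 100% = DMSO alone without ATP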
M1 ag parental: nonselective activator or artifact in parental CHO-K1 cells | activation, % at 3 µM | 0.48% of 360,000 active | Fluo-8 calcium fluorescence; scaled to maximal ATP response, vehicle zero; in the data active = activation above about 15%;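 also: untransfected CHO-K1 host cells lacking M1 receptor as counterscreen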
M1 PAM: positive allosteric modulators of human M1 muscarinic receptor. P11229. CHO-K1 hM1, Fluo-8 calcium fluorescence, ACh EC20; 0% = ACh EC20, 100% = maximal ACh. activation, % at 3 µM. 0.088% of 360,000 active. AID 588819; in the data active = activation above about 19%, passing the limit was not always enough
Target sequence (P11229 whole entry, looked up): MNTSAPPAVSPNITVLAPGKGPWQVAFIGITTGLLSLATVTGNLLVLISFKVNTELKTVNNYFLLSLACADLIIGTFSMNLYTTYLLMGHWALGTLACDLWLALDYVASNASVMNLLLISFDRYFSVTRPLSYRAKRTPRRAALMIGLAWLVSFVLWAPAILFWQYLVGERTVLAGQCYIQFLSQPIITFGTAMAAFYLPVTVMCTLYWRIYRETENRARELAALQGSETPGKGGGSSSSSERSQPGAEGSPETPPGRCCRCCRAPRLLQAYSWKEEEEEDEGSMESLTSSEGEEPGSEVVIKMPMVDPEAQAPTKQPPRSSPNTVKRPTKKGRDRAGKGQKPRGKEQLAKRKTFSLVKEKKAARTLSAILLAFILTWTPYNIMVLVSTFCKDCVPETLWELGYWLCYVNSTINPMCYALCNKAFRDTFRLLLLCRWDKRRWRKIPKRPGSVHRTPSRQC
CHRM1 agonist: activates human CHRM1 receptor; P11229; CHO-K1 hM1, Fluo-8 calcium fluorescence, agonist mode; 0% DMSO, 100% acetylcholine EC100; activation, % at 3 µM; 0.33% of 360,000 active;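 active = activation above the run's mean compound activation plus 3 SD, cut at about 16% in these data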;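 also: peak over basal fluorescence ratio within a 140 s kinetic read after compound addition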
CHO-K1 Ca PAM: nonselective activator or artifact in parental CHO-K1 calcium assay; ATP EC20, Fluo-8 calcium fluorescence; 0% at ATP EC20, 100% at ATP max; activation, % at 3 µM; 0.02% of 360,000 active; AID 602247;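 active = activation above the run cutoff, the mean activation of all test compounds plus 3 SD, cut at about 40% in these data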;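 also: peak over basal fluorescence ratio in a 140 s read after ATP addition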
CHRM1 antagonist: human CHRM1 antagonism; 1.3% of 360,000 active; P11229; inhibition, % at 3 µM; CHO-K1 hM1, Fluo-8 calcium fluorescence, ACh EC80 antagonist;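 active = percent inhibition above its own plate's cutoff, namely the mean of that plate's compound wells plus 3 SD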;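 also: peak over basal fluorescence ratio during 140 s after agonist addition; 0% = ACh EC80 plus DMSO and 100% = DMSO alone without agonist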
* marks the source's active call; other numbers are inactive results; . = not tested or not shown.

SMILES	CHO-K1 Ca antag	M1 ag parental	M1 PAM	CHRM1 agonist	CHO-K1 Ca PAM	CHRM1 antagonist
Cc1cccc2c(=O)c(C(=O)NCCc3ccccc3)c[nH]c12	23.4	1.6	-13.3	-2.4	-8.6	30.5*
Cc1nn2cc(-c3ccc(Cl)cc3)cnc2c1Cl	5.8	-0.1	6.1	-3.7	-7.2	-3.1
CN1/C(=C\C=C2/SC(=S)NC2=O)C(C)(C)c2ccccc21	59.1*	71.9*	-22.5	57.4*	-18.6	61.9*
CC(=O)Oc1ccc2c(c1)O/C(=C\c1ccncc1)C2=O	-9.6	18.2*	9.8	3.4	16.6	-7.0
C[C@H](NC(=O)[C@@H]1CSC2c3ccccc3C(=O)N21)C(=O)NC1CCCCC1 (some centres undefined)	-6.4	0.3	6.7	-1.7	10.1	-7.7
Cc1cc(Br)ccc1NC(=O)CN(C)C(=O)Cn1c(=O)cnc2ccccc21	1.3	-0.3	-17.2	-5.7	-20.8	29.2*
CCc1ccc(CN(C)C(=O)c2cc(COc3cccc4cnccc34)on2)cc1	25.1*	10.3	-11.9	-1.3	-18.3	41.7
Fc1ccc(-c2cc(C(F)(F)C(F)F)[nH]n2)cc1	-1.5	26.3*	-7.3	28.5*	5.9	14.1
COc1cccc(CC(NC(C)=O)C(=O)NC2CCN(C(=O)c3ccc(Cl)cc3)CC2)c1 (centres undefined)	-12.4	2.2	6.9	-4.1	6.1	-4.8
Cc1onc(-c2ccccc2)c1C(=O)NC(=S)NNC(=O)c1ccc(O)cc1O	-0.2	-1.1	7.1	-6.8	8.2	-23.1
COc1ccc(-c2cc(C(F)(F)F)nc(SCC(=O)Nc3cc(C)on3)n2)cc1OC	24.9*	0.2	9.1	0.2	-6.3	-10.3
CC1CCN(C(=O)CN2C(=O)C(=O)N(C(C)C)C2=O)c2ccccc2S1 (centres undefined)	-14.4	-0.2	8.2	-5.0	12.4	-3.5
N#CCCn1c(SCC(=O)N2CCN(S(=O)(=O)c3ccccc3)CC2)nc2ccccc21	0.0	1.2	-21.5	-6.0	9.2	64.1*
Nc1nc2ccc(Cl)cc2cc1C(=O)NCc1ccc(Oc2ccccc2)cc1	27.9*	6.1	.	.	-5.6	.
O=C1[C@H](Oc2ccccc2)[C@@H](c2ccncc2)N1c1ccncc1	-8.0	0.8	3.5	0.4	19.9	-4.5
CC1CCN(Cc2ccc(NC(=O)CC3Oc4ccccc4NC3=O)cc2)CC1 (centres undefined)	-1.1	1.2	-32.3	-12.2	15.1	98.7*
CC(C)C[C@H]1CN=C(Nc2ccccc2)N1CCc1ccc(F)cc1	22.6	64.2*	-32.4	50.2*	-16.6	25.0
O=C(Nc1ccccc1C(F)(F)F)N1CCN(C(c2ccccc2)c2ccccc2)CC1	1.1	0.5	-24.9	-6.0	12.3	44.4*
O=C(c1ccc(S(=O)(=O)c2cccc(Cl)c2)c([N+](=O)[O-])c1)N1CCN(c2ccccn2)CC1	26.2*	16.1*	-19.4	0.0	-10.0	58.5*
Fc1cc(F)c(F)c(SCn2cc(Br)cn2)c1F	-12.4	-0.3	5.5	-5.7	18.3	-10.0
CC1([N+](=O)[O-])COC(c2cccc3ccccc23)OC1 (centres undefined)	26.1*	-0.2	-8.7	-2.4	-14.8	10.6
Cc1nnc(SCC(=O)c2cc(C)n(-c3c(C)n(C)n(-c4ccccc4)c3=O)c2C)s1	-15.8	-0.7	-2.1	-8.2	4.0	-15.9
Cc1cccc(CSCCNC(=O)c2ccc(N(C)S(=O)(=O)c3ccccc3)cc2)c1	3.6	4.8	-4.7	-0.8	18.6	3.9
COc1ccc(-c2ccc3c(c2)C2CC3CCN2C(=O)C(C)(C)C)cc1 (centres undefined)	-7.5	-0.3	2.6	-7.0	6.2	-16.3
CCCc1ccc(C(C)NC(=S)NCc2ccc(F)cc2)cc1 (centres undefined)	16.4	17.2*	-16.9	6.5	-9.9	44.5*
SMILES	CHO-K1 Ca antag	M1 ag parental	M1 PAM	CHRM1 agonist	CHO-K1 Ca PAM	CHRM1 antagonist
CSc1ncccc1C(=O)N1CCCC(N2CCN(c3ccccc3F)CC2)C1 (centres undefined)	-0.7	2.9	-0.1	-3.4	-1.8	8.2
CC(C)(C)c1cc(CCC(=O)N2CCC2)cc(C(C)(C)C)c1O	-13.8	0.1	8.4	-3.6	4.5	-10.9
COCCN(CCOC)CC(O)COC(c1ccccc1)c1ccccc1 (centres undefined)	1.1	1.1	-2.5	-15.8	21.8	-11.6
COCCCNCCCCOc1ccc(OCc2ccccc2)cc1	4.7	5.3	-3.6	-7.7	0.6	5.1
COCCNC(=O)c1ccc(N2CC3CC(C2)c2cccc(=O)n2C3)c(NC(=O)c2ccccc2Br)c1 (centres undefined)	4.4	0.2	3.4	22.4*	0.5	-8.2
Cn1ccnc1C1CCCCN1Cc1nc(Cc2ccccc2F)no1 (centres undefined)	-11.8	3.5	-25.9	-6.7	12.2	98.6*
O=C(CC1CCCC1)NNC(=O)c1ccc(Br)cc1	-6.8	0.3	2.3	-2.3	-11.2	-0.9
CN(CC(=O)Nc1cccc(S(=O)(=O)N2CCOCC2)c1)CC(=O)Nc1ccc(Cl)c(C(F)(F)F)c1	6.7	5.7	-13.6	-2.3	-25.4	41.9*
CC[C@H](C)[C@H]1CNC(=S)N1CC1CCN(CCCCc2ccccc2)CC1	-5.4	1.1	-31.0	-11.3	0.6	71.3*
CN1C(=O)N(C)C2(c3ccccc3)NC(=O)NC12c1ccccc1 (centres undefined)	29.4*	-0.1	10.9	8.2	-8.2	-14.0
O=C(NCc1ccccc1)C(c1ccc(F)cc1)N(Cc1cccs1)C(=O)c1cnccn1 (centres undefined)	-1.4	5.0	-6.1	2.5	23.4	10.9
C/C(=N\NC(=O)Cc1ccc(Cl)c(Cl)c1)c1cccnc1	44.0*	0.3	1.7	-3.4	6.6	-4.6
CCOC(=O)C1=CCN(S(=O)(=O)c2ccc(Br)cc2)C1c1cccc(C)c1 (centres undefined)	18.1	0.1	13.1	2.9	2.9	-6.0
COc1ccc(-c2nnc(SCC(=O)NCC3CCCO3)o2)cc1 (centres undefined)	-1.6	-0.1	5.3	-3.2	-2.4	-3.7
CCN(CC(=O)Nc1ccccc1C(F)(F)F)C(=O)c1ccccc1OCc1ccc(F)cc1	7.8	0.5	-6.3	-4.9	0.4	5.4
CCOC(=O)c1ccc(NC(=O)N2CCN(c3ccccn3)CC2)cc1	12.5	2.3	8.4	-3.2	-4.6	-0.2
COc1ccc(-n2cc(CN(C)C(C)c3ccncn3)c(-c3cccc(F)c3)n2)cc1 (centres undefined)	-15.2	1.9	9.6	-5.6	4.7	-15.2
CC1=C([N+](=O)[O-])C(c2ccccc2Cl)NC(=O)N1C (centres undefined)	-10.4	17.1*	9.2	1.0	23.4	-9.8
O=S(=O)(NC1CCCCC1N1CCCCC1)c1ccccc1 (centres undefined)	-12.7	0.3	21.1	-6.8	3.6	-13.8
CN(C)c1cc[n+](CC(=O)Nc2ccc(Oc3ccccc3)cc2)cc1	3.7	0.0	-35.7	-15.4	3.6	63.6*

Compound activity deposited in PubChem BioAssay by The Scripps Research Institute Molecular Screening Center.
